Bioassay records from PubChem BioAssay.
Shown are actives, neighbours in structure and some others; about 2.4% of the full set was active somewhere.
ATXN2 expr inh: reduces ATXN2 reporter expression in HEK-293 cells | HEK-293 ATXN2-luciferase reporter, luminescence, 24 h | Potency, µM (highest dose often 57 µM), for the others: at the top dose activity change, negative = inhibition, usual class: inhibitors | 0.72% of 360,000 active | AID 1745845; note: % is set by controls: 0 for no effect and ±100 for the full control effect; nearly all actives have a fitted effect of over 55% in size
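ATXN2-luciferase reporter cells (luciferase flanked by upstream and downstream ATXN2 gene portions) were treated 24 h at 37 °C with compounds at up to 57 uM. SteadyGlo luminescence gave expression; GF-AFC fluorescence gave viability.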
Anesthetic bind: binds horse apoferritin like a general anesthetic | AID 485281 | 0.074% of 350,000 active | Potency, µM (top dose mostly 77.5 µM), without a hit: at the highest dose activity change, negative = displacement, most hits filed as inhibitors | apoferritin/1-aminoanthracene competitive binding, fluorescence | P02791; note: % is set by controls: 0 for no effect and ±100 for the full control effect; nearly all actives have a fitted effect of over 20% in size
Target sequence (P02791 2-175 limits assumed): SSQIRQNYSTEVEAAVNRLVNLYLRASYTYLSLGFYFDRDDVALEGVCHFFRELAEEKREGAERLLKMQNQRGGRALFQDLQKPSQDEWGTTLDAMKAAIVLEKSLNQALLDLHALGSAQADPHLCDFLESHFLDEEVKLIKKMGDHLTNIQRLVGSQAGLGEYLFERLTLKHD
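Probe: 1-aminoanthracene (50% saturated, PBS). Protein: horse-spleen apoferritin, 10 uM. Incubation: 10 min, room temperature. Detection: 380 nm excitation, 535 nm emission. Analysis: normalized response, four-parameter Hill.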
ATXN viability: cell viability loss in ATXN counter-screen; S2 cells (HEK-293 line with an ATXN2-luciferase reporter) viability, CellTiter-Fluor protease fluorescence, 24 h; Potency, µM (highest dose often 56.7 µM), usual class: cytotoxic; 0.49% of 400,000 active; AID 651635; note: nearly all actives have a fitted effect of over 40% in size
HepG2 viability: HepG2 cytotoxicity, counter-screen for TGF-b inhibitors. HepG2 CAGA-GFP viability, ATP luminescence, 18 h. Potency, µM (top dose mostly 46.1 µM), without a hit: at the highest dose activity change, negative = cytotoxicity, actives largely listed as cytotoxic. 0.76% of 410,000 active. AID 588856
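HepG2 CAGA-GFP cells (1000/well, DMEM with 1% FBS) received compound, then TGF-beta at 500 pg/mL final, and were incubated 18 hours at 37 degrees C. Viability was read by CellTiter-Glo luminescence. Media-only wells were set as complete cell-killing and DMSO as no toxicity.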
TGFb SMAD3 inh: TGF-b pathway inhibition. HepG2 CAGA-GFP TGF-b/SMAD3 reporter, GFP fluorescence, 18 h; TGF-beta stimulated, 500 pg/mL final. Potency, µM (series often up to 46.1 µM), for the others: at the highest dose activity, negative = inhibition, actives largely listed as inhibitors. 1.2% of 410,000 active; note: % is set by controls: 0 for no effect and ±100 for the full control effect; nearly all actives have a fitted effect of over 65% in size
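Smad-responsive CAGA-GFP expression was quantified in HEPG2 cells exposed to compounds and 500 pg/mL final TGF-beta for 18 h at 37 degrees C; unstimulated wells defined full inhibition.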
Starred values were filed as active, the others as inactive; i = inactive; ? = inconclusive; · = no result shown; [ ] = another dose, or the depositor's remark. Calls come from the whole dose curve; as a rule, active = well fitted curve in the direction sought with a large enough effect; inconclusive = small, poorly fitted or top-dose-only effect, or another doubt; inactive = no such curve, though single readings can be large; an effect the other way counts as inactive or inconclusive. Potency is the fitted concentration of half-maximal effect.

SMILES | ATXN2 expr inh | Anesthetic bind | ATXN viability | HepG2 viability | TGFb SMAD3 inh
COc1ccc(C2=C(Nc3ccc(Br)c(C)c3)c3ccccc3C2=O)cc1 | -16% | ? | ? | -38% | 14µM*
COc1ccc(C2=C(C)C(=NCCCN3CCN(c4cc(C)ccc4C)CC3)NS2(=O)=O)cc1 | · | -6% | · | 10µM* | ?
O=C(Nc1nc2ccccc2n1CCN1CCOCC1)c1ccc(Cn2cc([N+](=O)[O-])cn2)o1 | -9% | -13% | i | 3% | 1%
O=[N+]([O-])c1ccc(COc2ccc(-c3[nH]ncc3-c3ccc(Cl)cc3)c(O)c2)cc1 | ? | ? | ? | -87% | ?
CCOC(=O)/C(=C\c1ccc(Cl)cc1)c1nc2sc(C)c(C)c2c(=O)[nH]1 | ? | -14% | · | 8.9µM* | ?
O=C(Nc1cccc(C(F)(F)F)c1)C1Cc2c(-c3ccccc3)ccnc2O1 (stereo not given) | ? | · | i | -28% | ?
CCC(=O)OCOc1ccc(/C=C2/CCC(CN(C)C)C2=O)cc1 (stereo not given) | ? | · | ? | -99% | 6.3µM*
Cc1[nH]n(-c2cccc3ccccc23)c(=O)c1/C=N/NC(=O)c1cccc([N+](=O)[O-])c1 | 20µM* | -7% | ? | 0% | 6%
Oc1ccccc1-c1nc2c3ccccc3c3ccccc3c2[nH]1 | ? | -9% | i | -38% | 16µM*
Cc1ccc(OCC(O)Cn2c(=N)n(CCN3CCCCC3)c3ccccc32)cc1 (stereo not given) | 25µM* | -11% | ? | 13µM* | ?
CCCCC(=O)OC1=C(C(=O)c2ccccc2)N(CC)S(=O)(=O)c2ccccc21 | ? | -3% | ? | -43% | ?
COc1ccc(CC(N)c2csc(NC(=O)CCc3ccccc3)n2)cc1 (stereo not given) | ? | · | i | -66% | ?
Oc1cccc(C(Nc2ccccn2)c2ccc3cccnc3c2O)c1Cl (stereo not given) | 8.9µM* | -8% | ? | -49% | ?
CCCCS(=O)(=O)c1oc(-c2cccs2)nc1S(=O)(=O)c1ccc(F)cc1 | · | ? | · | 5.6µM* | 5µM*
CC(=O)n1cc([C@H]2C=C(C(=O)N3CCOCC3)O[C@@H](OCCCCO)C2)c2ccccc21 | 4% | · | i | 2% | -19%
C(=Nc1cnc2ccccc2c1)c1ccnc2ccccc12 | · | · | · | 5% | -2%
COc1ccc(C(=O)Nc2ccc3nc4c(c(Nc5ccc(OC)c(OC)c5)c3c2)CCCC4)c(OC)c1 | ? | -5% | 28µM* | -88% | ?
CNc1c(Cl)cc(/C=C2\C=Cc3ccccc32)cc1Cl | · | · | · | -38% | -17%
Cc1cc(=O)oc2cc(O[C@@H]3SC[C@@H](O)[C@H](O)[C@H]3O)ccc12 | 13% | · | i | · | ·
O=C(NCc1cccnc1)c1ccc(-c2ccc(Cl)cc2)o1 | · | -5% | i | -29% | ?
Cc1ccccc1NC(=O)Cn1cc(S(=O)(=O)N2CCCC2)c(S(=O)(=O)N2CCCC2)c1 | 10% | 0% | i | 14% | 1%
CN(CCO)C(=O)c1cn(C2CCCN(Cc3cccc4ccccc34)C2)nn1 (stereo not given) | · | · | i | · | ·
COc1ccc(-c2ccc(SC)nn2)cc1 | ? | -12% | i | 7.1µM* | -7%
CCN(c1ccccc1)C(CNS(=O)(=O)c1ccccc1)c1ccccc1 (stereo not given) | ? | 64% | ? | -48% | 16µM*
CCc1ccc(NC(=O)C(CC)Sc2nc3cc4c(cc3c(=O)n2Cc2ccco2)OCO4)cc1 (stereo not given) | ? | -2% | ? | -42% | 0%
SMILES | ATXN2 expr inh | Anesthetic bind | ATXN viability | HepG2 viability | TGFb SMAD3 inh
CC(C)CC(=O)/C=C/n1c(=S)oc2ccccc21 | ? | -14% | · | -45% | -27%
CC(C)c1ccc(OCCCCCN2CCOCC2)cc1 | 18% | -12% | i | -36% | -6%
COC(=O)CN1C(=O)CSc2ccc(S(=O)(=O)Nc3ccccc3)cc21 | · | -15% | · | -13% | 1%
CN(C)c1ccc(C=c2c3cc([N+](=O)[O-])ccc3n3c2cc(-c2ccccc2)[n+]3C)cc1 | 28µM* | · | · | -73% | ?
Cc1cc(C)cc(OC(C)C(=O)Nc2nonc2-c2ccc(Br)cc2)c1 (stereo not given) | ? | -3% | ? | -56% | 16µM*
O=C(Nc1ccc(CN2CCOCC2)cc1)c1ccc(Br)cc1 | -22% | -2% | i | -2% | -13%
COc1ccc([C@H]2CC(=O)C=C(c3ccccc3)C2)cc1OC | -26% | · | i | -21% | -12%
CCOC(=O)C(CC)Sc1nnc2[nH]c(=O)cc(C)n12 (stereo not given) | · | 5% | · | 1% | -5%
CCCCCCCn1ccc(=N)cc1 | ? | -10% | i | 2% | ?
CCCOc1ccc(C(=O)Nc2ccc(S(=O)(=O)NC3=NCCCCC3)cc2)cc1 | -21% | · | i | 0.32µM* | 0%
O=C(Nc1cccc(Nc2ncc(Br)c(NCCc3cnc[nH]3)n2)c1)N1CCCC1 | 19µM* | · | · | · | ·
Nc1ccc(C2CCCc3nonc32)c2nonc12 (stereo not given) | -3% | 18µM* | i | 2% | 0%
CC12C=C(/C=C/CCc3ccco3)C(C)(C1)C(CCc1ccco1)CC2=O (stereo not given) | · | -10%[15.3 µM] | · | · | ·
COc1ccc(C(=O)Nc2cccc(NC(=O)c3ccc(OC)c(OC)c3)n2)cc1OC | · | -3% | i | -28% | -20%
NC(=O)C1CCCc2c1[nH]c1ccc(Cl)cc21 (stereo not given) | -18% | · | · | · | ·
Cc1ccc2nc3c(c(Nc4ccc(O)cc4)c2c1)CCC3 | · | -15% | ? | -38% | ?
CCOc1ccc(CCNC(=O)c2cc3cccc4c3n2CCS4)cc1 | · | 62% | · | -20% | 0%
CC(C)c1ccc(/C=N/NC(=O)c2ccccn2)cc1 | 13µM* | 7% | i | -22% | 3%
O=C1C(=O)c2cccnc2-c2ncccc21 | 0.5µM* | · | 0.4µM* | 2µM* | 1.4µM*
CCc1nc2ccc(C(=O)NCCOc3ccc(OC)cc3)cn2c1N(C)CCCc1ccccc1 | ? | · | ? | -46% | 14µM*
CCOc1ccc(N2C(=O)c3n[nH]c(-c4cccs4)c3C2c2cccc(F)c2)cc1 (stereo not given) | ? | -17% | · | 11µM* | ?
Cc1ccc(C(=O)C(=O)O)cc1C | 2% | · | i | · | ·
c1ccc(CN2CCC(Nc3nc(-c4cccnc4)nc4ccccc34)CC2)cc1 | ? | -7% | i | -62% | 16µM*
